Screens deposited in PubChem by Paczesny and Yang Labs, IUPUI and University of Michigan.
Only a selection was taken, and hits are over-represented in it overall.
ST2 IL33 inh = blocks human ST2 binding to IL-33; Q01638; AlphaLISA ST2-Fc/biotin-IL-33 interaction, 1 h; inhibition, % for hits at 17 µM; 78,000 compounds, 2.3% hits; AID 1259354; in the data active means inhibition above about 30%
Target sequence (Q01638 whole entry, looked up): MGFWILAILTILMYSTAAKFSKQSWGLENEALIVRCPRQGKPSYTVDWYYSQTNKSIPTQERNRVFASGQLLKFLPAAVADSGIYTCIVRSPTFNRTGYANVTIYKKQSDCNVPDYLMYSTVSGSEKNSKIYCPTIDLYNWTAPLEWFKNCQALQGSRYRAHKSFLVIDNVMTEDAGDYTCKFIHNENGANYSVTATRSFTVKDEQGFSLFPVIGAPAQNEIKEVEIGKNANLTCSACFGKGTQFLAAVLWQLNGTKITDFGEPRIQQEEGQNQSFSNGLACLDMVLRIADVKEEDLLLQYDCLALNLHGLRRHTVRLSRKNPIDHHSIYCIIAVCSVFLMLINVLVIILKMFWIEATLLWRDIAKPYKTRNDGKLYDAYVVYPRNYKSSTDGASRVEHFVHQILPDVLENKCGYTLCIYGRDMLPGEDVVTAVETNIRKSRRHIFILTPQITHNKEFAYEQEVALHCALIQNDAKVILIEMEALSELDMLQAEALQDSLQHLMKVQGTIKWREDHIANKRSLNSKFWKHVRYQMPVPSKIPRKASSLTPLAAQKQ
* hit, by the source's call; i = inactive.

SMILES	ST2 IL33 inh
Cc1cccc(C2=N/C(=C\c3ccccc3)C(=O)O2)c1	46%*
Cn1cc(/C=C/C(=O)N2CCCC(N3CCN(c4ccccc4F)CC3)C2)cn1 (stereo not drawn)	i
O=C1NC(=O)/C(=C/c2ccc(-c3cc([N+](=O)[O-])ccc3Cl)o2)S1	i
O=[N+]([O-])c1ccc(-c2cnc3ccccc3n2)cc1	31%*
OCC(Br)C12CC3CC(CC(C3)C1)C2 (stereo not drawn)	i
Cc1ccc(NC(=O)CC2SC(=Nc3ccccc3)NC2=O)c(C)c1 (stereo not drawn)	i
CCOC(=O)CC1=C(C(=O)OCC)C(c2cccc(OC)c2)C(C#N)=C(N)O1 (stereo not drawn)	i
Cc1[nH]cnc1C(=O)N1CCC2(CC1)C(=O)Nc1ccccc12	i
Cc1cc(NC(=O)CSc2cn(Cc3ccccc3Cl)c3ccccc23)no1	i
O=C(COc1ccc2c3c(c(=O)oc2c1)CCC3)c1ccccc1	i
COc1cccc(CN2CCCC(c3[nH]ncc3-c3cccc(C(F)(F)F)c3)C2)c1O (stereo not drawn)	i
Cc1ccc(C)c(N2CCN(Cc3ccc(-c4ccccc4[N+](=O)[O-])o3)CC2)c1	38%*
COc1cc(CN2CCC(C)CC2)c([N+](=O)[O-])cc1OC	i
CCOc1ccccc1-c1nccn1CCSc1nnnn1C	i
Cc1cccc(CSC2=NCCN2C(=O)C2CCCC2)c1	i
COc1cccc(CNS(=O)(=O)c2cccc3nsnc23)c1	i
Cn1cc(CC(=O)NCc2ccco2)c2ccccc21	i
O=C1NN(c2ccc(Cl)c(Cl)c2)C(=O)/C1=C/c1ccc(-c2ccc3c(c2)C(=O)NC3=O)o1	i
COc1cc(C2SCC(=O)N2CCc2ccccc2)cc(OC)c1OC (stereo not drawn)	i
[O-][n+]1onc2c1CCc1c-2nn(-c2ccccc2)[n+]1[O-]	i
O=C(/C=C/c1ccc2c(c1)OCO2)Nc1ccc(Cl)cc1	i
COc1cc(C2=N/C(=C\C=C\c3ccccc3)C(=O)O2)cc(OC)c1OC	30%*
O=C1CC(c2cccs2)CC2=C1C(c1cccc(F)c1)Nc1ccccc1N2 (stereo not drawn)	30%*
CCCCN(C)C(=O)C1c2ccccc2C(=O)N2CCc3cc(OCC)c(OCC)cc3C12 (stereo not drawn)	i
COc1ccc(OC)c(/C=C2/SC(=Nc3ccc(C)cc3)NC2=O)c1	i
SMILES	ST2 IL33 inh
O=C(NCCCN1CCOCC1)N1c2ccccc2Sc2ccccc21	i
C=CCc1ccccc1OCCCCN1CCN(C)CC1	i
CCC(C)(C)C(=O)Nc1ccccc1OC	i
O=C(Nc1cc(Cl)c(Cl)cc1Cl)c1cnc2n(c1=O)CCS2	i
N#Cc1ccccc1Cn1cc(C=C2C(=O)NC(=O)NC2=O)c2ccccc21	i
O=C1C(=Cc2ccc(Br)o2)C(=O)c2ccccc21	52%*
Cc1c(NC(=O)c2ccccc2)cccc1[N+](=O)[O-]	i
COc1ccccc1CCC(=O)N1CCN(C)C2(CCN(C)CC2)C1	i
CN(C)CCNc1ccc(Cl)cc1[N+](=O)[O-]	i
COc1ccc(C2SCCN2C(=O)c2ccc([N+](=O)[O-])cc2)cc1OC (stereo not drawn)	i
CCSc1nnc2c(n1)OC(c1cccs1)Nc1ccccc1-2 (stereo not drawn)	i
COc1ccccc1NC(=O)c1ccc(F)cc1	i
N#Cc1cc([N+](=O)[O-])cnc1Sc1ccccc1	32%*
O=c1cc(-c2ccc(O)cc2)oc2c([C@@H]3O[C@H](CO)[C@@H](O[C@@H]4O[C@H](CO)[C@@H](O)[C@H](O)[C@H]4O)[C@H](O)[C@H]3O)c(O)cc(O)c12	50%*
CCC(=O)Nc1ccc(-c2nc3ncccc3o2)cc1	i
COc1cc(-c2ncnn2-c2cccc(Cl)c2C)cc(OC)c1OC	33%*
COc1ccccc1-c1nc2ccc(Br)cc2c(=O)o1	i
O=C(CSc1nc2ccccc2[nH]1)c1ccc(Cl)c(Cl)c1	i
CCNc1ccnc(-c2cccc3[nH]ccc23)n1	i
CC1=NN(c2ccccc2)C(=O)/C1=C\c1ccc(N2CCOCC2)cc1	40%*
O=S(=O)(O)c1ccc(O)c2ncccc12	i
Cc1sc2c(c1C)c(=O)n(CCc1ccccc1)c(=O)n2Cc1cccnc1	i
CCC(NC1CCN(c2ccc3c(c2)OCO3)CC1)c1ccnn1C (stereo not drawn)	i
O=C1c2c(O)ccc(O)c2C(=O)c2c(NCCNCCO)ccc(NCCNCCO)c21	82%*
Cc1ccc2ccc(C(Nc3ccccn3)c3cccnc3)c(O)c2n1 (stereo not drawn)	i
O=S(=O)(c1ccc2c(c1)OCCO2)N1CCC(n2cnc3cccnc32)CC1	98%*
CC(=O)Cn1nc([N+](=O)[O-])nc1-c1nc([N+](=O)[O-])n(CC(C)=O)n1	i
COc1cccc(C2c3[nH]c4ccccc4c3CCN2Cc2nccs2)c1OC (stereo not drawn)	i
CC(C)OCCCNS(=O)(=O)c1cccs1	i
